# Assay outcomes: PubChem BioAssay, National Center for Advancing Translational Sciences (NCATS)
# Sfp inh – blocks B. subtilis Sfp PPTase activity. Q9F4F7. actives 3.5% (n = 310,000). Potency, µM, for inactives: largest response in the series, negative = inhibition, usual class: inhibitors. Biochemical Sfp PPTase activity, qHTS;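 further: the enzyme is Sfp with the accession as filed and its product quenches rhodamine fluorescence; 0% = enzyme reaction without inhibitor and -100% = no enzyme wells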
#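 Fluorescence-quenching assay with 15 nM Sfp, 5 uM rhodamine-CoA and 12.5 uM BHQ-2-labelled ybbR peptide in pH 7.6 Hepes/MgCl2 buffer. Enzyme was pre-incubated with compound for 15 min at room temperature. Rate was taken from the 30-min fluorescence change (525/598 nm).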
# HP1b binding inh – HP1-beta chromodomain-methylated histone interaction inhibition | P83916 | AlphaScreen HP1-beta / biotin-H3K9me3 peptide binding | Potency, µM (doses to about 114 µM), without a hit: at the top dose activity change, negative = inhibition, most hits filed as inhibitors | actives 0.56% (n = 390,000) | AID 540317; further: nearly all actives have a fitted effect of over 70% in size
#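 AlphaScreen: HP1-beta (50 nM) preformed 30 min with biotin-H3(1-18)K9me3 peptide (50 nM) in PBS pH 7.4, 0.01% Tween-20. Compound added for 30 min at RT, then streptavidin donor/nickel chelate acceptor beads (10 ug/mL) for 30 min.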
# JMJD2A Tudor – blocks the human JMJD2A Tudor domain. O75164. AlphaScreen JMJD2A-Tudor / H3K4me3 peptide binding. Potency, µM (series often up to 114 µM), without a hit: at the top dose activity change, negative = inhibition, hits mostly inhibitors. actives 4.4% (n = 390,000). AID 504339; further: on the % scale 0 is the no-effect control and ±100 the full control effect; nearly all actives have a fitted effect of over 50% in size
# L3MBTL1 block – blocks human L3MBTL1 | Q9Y468 | AlphaScreen L3MBTL1–H3K9me1 peptide binding | Potency, µM (top dose mostly 57.1 µM), for inactives: top-dose activity, negative = inhibition, most hits filed as inhibitors | actives 0.66% (n = 230,000) | AID 485360; further: on the % scale 0 is the no-effect control and ±100 the full control effect; nearly all actives have a fitted effect of over 60% in size
#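 AlphaScreen assay: L3MBTL1 (50 nM final) was preincubated 30 min at room temperature with biotinylated H3(1-15)K9me1 peptide (75 nM final), then 30 min with library compounds; streptavidin donor and nickel chelate acceptor beads (10 ug/mL final) added, 30 min dark.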
# G9a inh – G9a (human) methyltransferase inhibition; G9a H3K9 monomethylation, AlphaScreen, 2 h; Q96KQ7; actives 8.8% (n = 350,000); Potency, µM (top dose mostly 102 µM), for inactives: top-dose activity, negative = inhibition, hits mostly inhibitors; further: on the % scale 0 is the no-effect control and ±100 the full control effect; nearly all actives have a fitted effect of over 75% in size
#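 AlphaScreen detection with an anti-monomethyl H3K9 antibody quantified product after a 2 h room-temperature reaction containing 500 nM biotinylated H3K9 peptide, 20 µM SAM and 20 nM enzyme, which had been preincubated 15 min with compound.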
# BAZ2B inh – inhibitors of human BAZ2B bromodomain. Q9UIF8. AlphaScreen BAZ2B-H3K14Ac peptide displacement. Potency, µM (doses to about 114 µM), for the others: at the top dose activity change, negative = inhibition, usual class: inhibitors. actives 4.4% (n = 360,000); further: on the % scale 0 is the no-effect control and ±100 the full control effect; nearly all actives have a fitted effect of over 60% in size
# Target sequence (Q9UIF8 whole entry, looked up): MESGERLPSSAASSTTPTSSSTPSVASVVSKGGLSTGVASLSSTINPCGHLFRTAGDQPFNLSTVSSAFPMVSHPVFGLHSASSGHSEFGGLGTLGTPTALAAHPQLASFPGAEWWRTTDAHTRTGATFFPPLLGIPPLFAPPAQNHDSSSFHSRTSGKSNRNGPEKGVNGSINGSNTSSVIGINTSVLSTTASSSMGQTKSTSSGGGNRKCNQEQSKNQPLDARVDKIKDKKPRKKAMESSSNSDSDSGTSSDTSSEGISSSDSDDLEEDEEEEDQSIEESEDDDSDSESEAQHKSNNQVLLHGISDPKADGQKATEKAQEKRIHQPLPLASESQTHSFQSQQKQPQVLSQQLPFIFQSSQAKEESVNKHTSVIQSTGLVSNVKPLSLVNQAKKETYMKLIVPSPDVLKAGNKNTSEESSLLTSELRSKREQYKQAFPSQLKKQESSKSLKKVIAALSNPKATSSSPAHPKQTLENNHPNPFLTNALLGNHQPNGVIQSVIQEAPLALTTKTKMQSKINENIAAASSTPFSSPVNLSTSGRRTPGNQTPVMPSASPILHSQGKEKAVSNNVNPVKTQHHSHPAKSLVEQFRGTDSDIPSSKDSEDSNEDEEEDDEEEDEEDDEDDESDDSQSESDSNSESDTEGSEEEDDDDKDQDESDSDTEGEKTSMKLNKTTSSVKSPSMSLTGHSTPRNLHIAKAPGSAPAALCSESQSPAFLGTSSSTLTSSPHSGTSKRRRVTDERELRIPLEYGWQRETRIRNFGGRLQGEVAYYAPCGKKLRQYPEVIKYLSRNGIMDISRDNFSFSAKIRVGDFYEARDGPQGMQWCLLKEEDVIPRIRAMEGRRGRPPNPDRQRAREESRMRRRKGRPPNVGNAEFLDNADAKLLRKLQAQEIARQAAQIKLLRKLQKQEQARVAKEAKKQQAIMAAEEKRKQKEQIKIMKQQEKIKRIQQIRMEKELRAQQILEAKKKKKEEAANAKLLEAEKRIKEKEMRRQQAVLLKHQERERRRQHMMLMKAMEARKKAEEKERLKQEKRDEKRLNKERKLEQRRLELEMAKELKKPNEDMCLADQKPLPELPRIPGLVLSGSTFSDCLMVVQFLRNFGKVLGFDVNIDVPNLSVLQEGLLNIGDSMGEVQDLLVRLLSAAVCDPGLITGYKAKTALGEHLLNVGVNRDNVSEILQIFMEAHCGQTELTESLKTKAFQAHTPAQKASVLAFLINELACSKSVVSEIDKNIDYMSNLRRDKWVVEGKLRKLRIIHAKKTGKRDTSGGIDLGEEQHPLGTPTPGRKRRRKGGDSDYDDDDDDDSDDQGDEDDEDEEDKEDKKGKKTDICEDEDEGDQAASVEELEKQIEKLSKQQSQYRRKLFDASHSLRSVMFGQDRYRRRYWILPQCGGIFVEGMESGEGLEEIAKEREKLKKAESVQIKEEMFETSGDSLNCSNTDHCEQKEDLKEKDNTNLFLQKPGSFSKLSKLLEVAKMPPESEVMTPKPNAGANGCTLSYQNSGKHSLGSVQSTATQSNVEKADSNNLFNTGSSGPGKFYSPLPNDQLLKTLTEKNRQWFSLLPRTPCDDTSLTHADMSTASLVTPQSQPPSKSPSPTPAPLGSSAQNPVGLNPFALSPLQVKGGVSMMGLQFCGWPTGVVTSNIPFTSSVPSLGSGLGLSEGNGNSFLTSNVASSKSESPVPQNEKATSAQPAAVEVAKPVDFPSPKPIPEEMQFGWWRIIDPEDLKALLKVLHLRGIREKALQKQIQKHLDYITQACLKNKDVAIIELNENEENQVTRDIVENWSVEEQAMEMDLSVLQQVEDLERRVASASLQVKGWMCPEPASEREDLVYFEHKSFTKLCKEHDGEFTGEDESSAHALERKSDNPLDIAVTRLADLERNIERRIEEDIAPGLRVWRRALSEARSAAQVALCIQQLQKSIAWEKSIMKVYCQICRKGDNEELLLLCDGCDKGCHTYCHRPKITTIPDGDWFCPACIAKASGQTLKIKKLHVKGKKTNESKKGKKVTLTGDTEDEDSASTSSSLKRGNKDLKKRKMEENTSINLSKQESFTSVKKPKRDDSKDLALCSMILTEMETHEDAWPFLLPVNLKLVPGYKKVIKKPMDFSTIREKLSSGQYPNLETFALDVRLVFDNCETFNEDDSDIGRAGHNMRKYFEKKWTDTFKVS
#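 Compounds, titrated to a top concentration of 110 uM, were incubated 30 min at room temperature with preformed BAZ2B/acetyl-K14 H3 peptide complex (50 nM each). Proximity signal was measured by AlphaScreen after 20 min with beads.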
# An asterisk follows results filed as active; ? = inconclusive; / = not tested or not shown; [ ] = remark or other dose. In the library only some 12% were active in any assay of this set; here they are far more common. The call rests on the fitted dose curve; in most records, active means well fitted curve in the direction sought with a large enough effect; inconclusive means small, poorly fitted or top-dose-only effect, or another doubt; inactive means no such curve, though single readings can be large; an effect the other way counts as inactive or inconclusive. Potency means the concentration at half of the fitted maximal effect.
SMILES,Sfp inh,HP1b binding inh,JMJD2A Tudor,L3MBTL1 block,G9a inh,BAZ2B inh
CC(C)C[C@H](NC(=O)[C@H](Cc1ccccc1)NC(=O)CNC(=O)[C@@H](NC(=O)[C@@H](N)Cc1ccc(O)cc1)[C@H](C)O)C(=O)N[C@H](C(=O)O)[C@H](C)O,-10%,/,/,/,33%[59 µM],/
COc1ccccc1N=c1scc(-c2ccc(S(=O)(=O)N3CCCC3)cc2)n1C,/,?,?,/,10µM*,8.9µM*
O=P(O)(O)CCCl,2%,/,/,/,/,/
O=S(=O)(c1ccccc1)N1CCCCC1c1cccnc1 (stereo not drawn),19%,8%,-10%,-1%,4%[12.7 µM],-24%
C[n+]1ccc(-c2ccncc2)cc1,-6%,24%,40µM*,-2%,16µM*,-4%
CC(=O)NC(Cc1ccc(N(CCCl)CCCl)cc1)C(=O)O (stereo not drawn),-1%,25%,-10%,21%,-25%[59 µM],8%
CN(C)[C@@H]1C(=O)C(C(N)=O)=C(O)[C@]2(O)C(=O)C3=C(O)c4c(O)cccc4[C@@](C)(O)[C@H]3[C@H](O)[C@@H]12,-2%,/,/,/,5µM*,/
COc1cc2[nH]c(=O)n(CCCCCC(=O)N3CCN(c4cccc(C(F)(F)F)c4)CC3)c(=O)c2cc1OC,/,-2%,?,/,-28%[59 µM],-13%
O=C1NCCOC(=O)[C@@H](Cc2ccc(F)cc2)CC/C=C/C[C@@H]1CC(=O)N(CCO)Cc1ccccc1,/,15%,-3%,4%,/,/
Fc1ccc(CNCCc2ccc3c(c2)OCO3)cc1,-4%,7%,56µM*,-2%,50µM*,?
CN1CCc2nc(SCC(=O)OC(C)(C)C)c(C#N)cc2C1,-14%,27%,1%,-4%,50µM*,-17%
CC1O[C@@H](O[C@@H]2C(O)C[C@H](O[C@@H]3C(O)C[C@@H](OC4CC[C@@]5(C)C6CC[C@]7(C)C(C8=CC(=O)OC8)CC[C@@]7(O)C6CC[C@@H]5C4)OC3C)OC2C)CC(O)[C@H]1O (stereo partly drawn),2%,/,/,/,-13%[2.33 µM],/
CN1C(=O)C(=Cc2cc([N+](=O)[O-])ccc2N2CCCCC2)C(=O)N(C)C1=O,-5%,16%,-11%,/,3%[59 µM],?
CCOP(=O)(C1=C(O)C(=O)C(C(C)(C)C)=CC1=O)c1ccccc1 (stereo not drawn),40µM*,17%,-21%,/,56µM*,-24%
COc1cccc(CCNCc2ccc(SC)cc2)c1,-19%,?,25µM*,4%,3.2µM*,50µM*
C=CCn1c(O)c(/C=N/NC(=O)c2ccncc2)c(=O)[nH]c1=O,0%,42%,-23%,/,1%,79µM*
c1ccc2c(c1)c1cccc3ccc4cccc2c4c31,/,30%,-18%,9%,6%[0.501 µM],-3%
CC(C)NC(=O)N1CCC2(CC1)CCN(C(=O)Oc1ccccc1)CC2,15%,/,/,/,-19%[12.7 µM],/
Cc1ccc(-n2c(O)c(/C=N/NC(=O)c3ccncc3)c(=O)[nH]c2=O)cc1,-1%,37%,?,-5%,?,50µM*
COc1ccc(-c2c3c(=O)n(C)c(=O)n(C)c3c3n2-c2ccccc2NC3c2ccccc2OC)cc1 (stereo not drawn),/,28%,-13%,/,?,-5%
O=c1[nH]c(=S)n(-c2ccc(F)cc2)c(O)c1/C=N/N1CCOCC1,4%,39%,8%,5%,45µM*,?
COc1ccc(NC(=O)C2C3CCC(O3)C2C(=O)O)c(OC)c1 (stereo not drawn),-1%,0%,-36%,2%,10µM*,-16%
O=C(O)c1nn(Cc2ccc(Cl)c(Cl)c2)c2ccccc12,8%,/,/,/,/,/
CC(C)C1C(=O)N2CCC[C@H]2[C@]2(O)O[C@](NC(=O)[C@@H]3C=C4c5cccc6[nH]cc(c56)C[C@H]4N(C)C3)(C(C)C)C(=O)N12 (stereo partly drawn),?,/,/,/,-33%[59 µM],/
CN1CCc2c(C#N)c(Cl)nc(Cl)c2C1,5%,50%,-11%,-1%,45µM*,-1%
SMILES,Sfp inh,HP1b binding inh,JMJD2A Tudor,L3MBTL1 block,G9a inh,BAZ2B inh
CCCCCCCCCc1ccc(O)cc1,11%,/,/,/,/,/
CCOC(=O)C1C(C=C(C)C)C1(C)C (stereo not drawn),5%,/,/,/,/,/
COc1cccc(-n2c(CNC(=O)OC(C)(C)C)n[nH]c2=S)c1,50µM*,30%,10µM*,36%,28µM*,32%
CCC(C)C(=O)OC1C[C@@]2(C)C(c3ccoc3)OC(=O)CC23OC2(C)OC34C(OC(=O)C(C)C)[C@]3(O)C(OC(=O)C5(C)OC5C)[C@]5(C)CC3(O)[C@](C)(C5CC(=O)OC)C14O2 (stereo partly drawn),17%,/,/,/,-45%[2.33 µM],/
CC(=O)Nc1cc(Cl)c(N=Cc2ccc(O)cc2O)cc1Cl,-17%,33%,-6%,-23%,56µM*,-36%
O=C(O)CCCC[C@H]1SC[C@H]2NC(=O)N[C@@H]21,15%,/,/,/,0.4µM*,/
Nc1ccc(Br)cc1C(=O)c1ccccc1,7%,30%,-11%,/,-40%,/
COc1ccc(CN2C(=O)NC(=O)/C(=C/c3ccoc3)C2=O)cc1,?,22µM*,56µM*,?,18µM*,50µM*
COC(=O)C(O)(c1ccc(N(C)C(=O)c2cccs2)cc1)C(F)(F)F (stereo not drawn),-8%,-1%,22µM*,3%,-7%,-8%
COc1cccc(N=Nc2c(O)[nH]c(=S)[nH]c2=O)c1,-19%,3%,-26%,-11%,50µM*,-32%
O=C1NC(=O)N(Cc2ccccc2Cl)C(=O)/C1=C/N1CCOCC1,10µM*,39%,-13%,-6%,?,-2%
CC(C)[C@H](NC(=O)[C@H](CC(=O)O)NC(=O)[C@H](Cc1ccccc1)NC(=O)[C@@H](C)NC(=O)[C@@H](N)Cc1ccc(O)cc1)C(=O)N[C@H](C(=O)NCC(N)=O)C(C)C,-14%,/,/,/,/,/
CCc1ccc(N2C(=O)NC(=O)/C(=C\C=C\c3ccco3)C2=O)cc1,50µM*,10%,-29%,/,-128%[59 µM],45µM*
CC1=CC[C@@H]2[C@@H](C1)c1c(O)cc(CC#CCCCNS(C)(=O)=O)cc1OC2(C)C,18%,/,/,/,/,/
CSc1ccc(CN2CCN(C(=O)COc3ccc(C)cc3)CC2)cc1,-12%,?,8.9µM*,11%,10µM*,56µM*
CCOC(=O)c1ccc(N2C(=O)CC(N3CCC(O)(c4ccc(Cl)cc4)CC3)C2=O)cc1 (stereo not drawn),8%,66%,7%,4%,?,1%
CCC(/C=C/C(C)C1CCC2C3CC=C4CC(O)CC[C@@]4(C)C3CC[C@@]12C)C(C)C (stereo partly drawn),31%,/,/,/,/,/
CC(Cc1ccc(OCC(=O)O)cc1)NCC(O)c1cccc(Cl)c1 (stereo not drawn),5%,/,/,/,21%[12.7 µM],/
